RN4220 kill: kills Staphylococcus aureus RN4220; S. aureus RN4220 growth, OD600, 16 h; inhibition, % (test concentration not listed); 330,000 compounds, 0.33% hits; in the data active = inhibition above about 85%;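 note: plate controls were untreated cells for no effect and reference antibiotic for full effect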
ugtP null kill: compounds lethal to S. aureus RN4220 ugtP deletion mutant; OD600 growth, 16 h; 330,000 compounds, 0.54% hits; growth inhibition, % (test concentration not listed); in the data active = growth inhibition above about 68%;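 note: plate controls were untreated wells for no effect and antibiotic for full effect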
PfHsp40 rescue: restores yeast growth despite PfHsp40 toxicity | 340,000 compounds, 0.68% hits | growth rescue, % at 12.5 µM | S. cerevisiae expressing PfHsp40, growth rescue, ATP luminescence; in the data active = growth rescue above about 28%, passing the limit was not always enough; inconclusive = no clear call, values can overlap the other calls;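 note: yeast W303a lacking pdr1 and pdr3 grown in galactose medium; growth measured after three days at 30 °C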
BJeLR viability: kills HRASV12-expressing BJeLR cells; BJeLR (HRASV12) viability, CellTiter-Glo ATP luminescence, 48 h; inhibition, % (test concentration not listed); 300,000 compounds, 0.17% hits; AID 1554; in the data active = inhibition above about 50%; inconclusive = no clear call, values can overlap the other calls
SARS 3CLpro inh: SARS-CoV 3CLpro protease inhibition; P0C6X7; recombinant SARS-CoV 3CLpro, quenched FRET peptide cleavage; inhibition, % at 6 µM; 290,000 compounds, 0.14% hits; AID 1706; in the data active = inhibition above about 12%
The depositor's hits bear a star; ? = inconclusive; nt = no result shown. The list is not random: actives were taken first. Their share in the collection is about 1.3%.

SMILES	RN4220 kill	ugtP null kill	PfHsp40 rescue	BJeLR viability	SARS 3CLpro inh
CN1/C(=C\C(=O)COC(=O)c2nccnc2N)C(C)(C)c2ccccc21	1.3	2.9	-0.4	4.9	nt
CCc1ccc(NC(=O)NCc2cccnc2)cc1	-5.9	2.9	-1.2	0.2	3.5
Cc1ccc(-c2nc(C#N)c(NCCc3ccccn3)o2)cc1	-9.8	-1.0	-0.2	9.6	-3.9
COc1cc(-c2cc[n+](C)cc2)ccc1O	2.0	4.5	67.4*	-8.0	nt
CC(C)NC(=O)c1ccccc1NC(=O)C(C)Oc1ccccc1 (stereo unspecified)	4.3	-72.3	72.5*	2.3	-1.9
NC(=O)Cc1ccc(C(=O)CSc2nnc(-c3ccncc3)n2C2CC2)s1	2.7	-3.0	-0.8	nt	nt
CC(/C=C/c1ccccc1F)=N\NC(=O)c1ccc(Cl)cc1	nt	nt	-0.8	1.2	-3.2
Cc1cccc([N+](=O)[O-])c1NC(=O)CN(Cc1ccccc1)Cc1ccccc1	1.5	99.0*	1.2	0.0	4.5
CC(C)=CCc1c(O)cc(O)c2c(=O)c(O[C@@H]3O[C@@H](C)[C@H](O)[C@@H](O)[C@H]3O)c(-c3ccc(O)cc3)oc12	-0.3	6.8	4.2	-0.1	nt
Cc1ccc(-c2nc3ccc([N+](=O)[O-])cc3[nH]2)cc1	-1.1	-9.4	111.5*	6.7	1.2
Cc1cc(OCc2cc3c(cc2Cl)OCO3)c2c(C)cc(=O)oc2c1	5.1	-5.3	-0.4	3.5	1.9
C=CCC1c2cccc(C(=O)O)c2C(=O)N1c1cccc(OC)c1 (stereo unspecified)	5.0	7.5	0.9	5.1	2.1
Brc1ccc2[nH]c3c(N4CCc5ccccc5C4)ncnc3c2c1	72.1	97.1*	nt	1.6	-0.9
CC1(C)CCC[C@]2(C)[C@H]3Cc4cc(O)ccc4O[C@]3(C)CC[C@@H]12	nt	nt	92.6*	nt	nt
COC1C=CO[C@@]2(C)Oc3c(C)c(O)c4c(O)c(c(C=NN5CCN(C)CC5)c(O)c4c3C2=O)NC(=O)C(C)=CC=CC(C)C(O)C(C)C(O)C(C)C(OC(C)=O)C1C (stereo partly specified)	97.9*	96.8*	nt	nt	nt
COc1cc(NC(=O)CSc2ccc(-c3ccccn3)nn2)cc(OC)c1	1.3	-1.6	221.3*	-9.7	1.9
O=C(NCCN1C(=O)S/C(=C\c2ccccc2F)C1=O)C1CC(=O)N(Cc2ccccc2)C1 (stereo unspecified)	5.9	5.5	2.5	nt	nt
CC1CCCN(C(=O)c2ccc3ncsc3c2)C1 (stereo unspecified)	-2.5	-3.5	-0.2	nt	nt
Cc1ccc(-n2c(O)c(/C=N/NC(=O)C3COc4ccccc4O3)c3ccccc3c2=O)cc1 (stereo unspecified)	nt	nt	205.0*	7.7	-2.9
CCN(CC)S(=O)(=O)c1ccc(Cl)c(NC(=O)COC(=O)c2ccc([N+](=O)[O-])o2)c1	0.1	-7.5	49.1*	-4.5	-4.7
CC(=O)NC(c1cccs1)c1cc([N+](=O)[O-])c2cccnc2c1O (stereo unspecified)	53.1	39.2	243.0*	20.2	1.9
CC1(C(=O)OCC(=O)Nc2ccc3ccccc3c2)CC1(Cl)Cl (stereo unspecified)	5.5	2.3	45.7*	0.5	2.1
O=C(NN=Cc1ccc(O)c([N+](=O)[O-])c1)C1COc2ccccc2O1 (stereo unspecified)	4.8	12.7	nt	nt	nt
C=CCn1c(O)c(C2=c3ccccc3=NC2=O)c2ccccc21	96.9*	97.8*	-1.1	7.8	-5.2
CCCCCCCC[n+]1cccc2c3ccccc3ccc21	99.6*	100.5*	-1.1	33.8	-1.3
SMILES	RN4220 kill	ugtP null kill	PfHsp40 rescue	BJeLR viability	SARS 3CLpro inh
O=C(N[C@@H]1CCC(=O)N(CC[C@H](Sc2ccccc2)c2ccccc2)CC1)OCc1ccccc1	-4.3	3.3	7.7	-1.3	0.3
CC(C)(C)NC(=O)COC(=O)c1ccc(F)cc1Cl	2.0	0.1	-1.0	12.0	0.6
[O-][n+]1cccc2c(Br)cc(Br)c(O)c21	19.7	-9.6	310.1*	4.1	0.1
CN(C)S(=O)(=O)N1CCC(Oc2ccc(C(=O)N3C[C@H]4CC[C@H]3C4)cc2)CC1	-1.2	-7.5	-1.2	-0.7	-4.0
Cn1ccnc1Sc1ccc(/C=N/NC(=O)c2ccccc2[N+](=O)[O-])cc1[N+](=O)[O-]	nt	nt	0.2	-20.5	3.9
COc1ccc2sc(-c3ccc(N(C)C)cc3)c(C#Cc3cncn3C)c2c1	77.9	82.1*	?	nt	nt
Cc1ccc([N+](=O)[O-])c2c1C(N1CC(C)OC(C)C1)C(C)(C)O2 (stereo unspecified)	1.2	10.8	0.0	2.3	6.4
Oc1ccccc1-c1cc(-c2ccccc2)n[nH]1	-4.1	-17.5	?	nt	nt
CC1CCCC(NC(=O)COC(=O)/C=C/c2ccco2)C1C (stereo unspecified)	1.7	3.9	-0.5	nt	nt
CN(C(=O)OC(C)(C)C)[C@H](Cc1ccccc1)C(=O)N[C@H]1CCCCNC1=O	4.4	12.7	0.0	nt	nt
Cc1c(C(=O)O)cccc1-c1ccc(/C=N/Nc2ccc(Br)cc2)o1	nt	nt	355.1*	3.8	6.0
Cc1ccc(OCCC(=O)OCC(=O)Nc2cc(S(=O)(=O)N(C)C)ccc2C)cc1	4.7	13.1	31.8*	5.4	-1.8
O=C(CN(C(=O)C1CSC(=O)C1)c1cccc(F)c1)NC1CCCC1 (stereo unspecified)	9.1	8.8	1.0	2.1	-0.3
OCCOCCn1c(C2CCCN2c2nc(-c3ccc(F)cc3)cs2)nc2cc(Cl)c(Cl)cc21 (stereo unspecified)	-12.8	-8.9	143.4*	-5.6	nt
CCOC(=O)C(=NNc1ccc(Br)cc1)N1CC(C)OC(C)C1 (stereo unspecified)	5.8	3.1	nt	nt	nt
COc1cc2ccccc2cc1C(=O)NN=Cc1cccnc1	1.0	-6.4	nt	nt	nt
CCCOc1nc(SCCC)nc2c1cnn2-c1ccccc1	-5.0	93.0*	-1.0	-1.1	-2.5
CCN1C(=O)/C(=C/N(C)C)c2ccccc21	2.1	4.2	0.4	-5.3	-1.4
Oc1c(Cl)cc(Oc2cc(Cl)c(O)c(CN3CCOCC3)c2)cc1CN1CCOCC1	1.8	18.0	-0.1	nt	nt
O=S1(=O)[C@H]2C[C@@H]3C=C[C@@]2(CN1Cc1cccc(F)c1)O3	nt	nt	65.7*	5.7	0.2
COc1ccc(/C(C)=N/NC(=O)c2ccc(CSc3nncn3C)cc2)cc1	nt	nt	0.3	-14.8	-1.8
S=C(NCCc1ccc(Cl)cc1)NC1CCCCC1	nt	nt	200.0*	0.6	6.4
c1ccc(Nc2cccc(Nc3ccccc3)n2)cc1	-10.7	7.4	54.3*	-3.8	3.6
CC(=O)Nc1ccc(S(=O)(=O)N2CCCC3CCCCC32)cc1 (stereo unspecified)	8.8	0.8	0.1	nt	nt
CN1/C(=C\C(=O)Nc2ccc(Br)cc2)C(C)(C)c2ccccc21	94.3*	95.9*	2.1	5.1	-3.4
SMILES	RN4220 kill	ugtP null kill	PfHsp40 rescue	BJeLR viability	SARS 3CLpro inh
Cn1c(=O)[nH]c(=O)c2c1nc(N/N=C/c1ccncc1)n2Cc1ccc(F)cc1	nt	nt	nt	-1.7	6.0
O=C(/C=C/c1ccc(Br)cc1)NC(=S)NNC(=O)c1ccco1	60.1	12.1	?	-15.1	0.0
Oc1c(Br)cc(C=Nc2ccc3nc(-c4ccccc4)[nH]c3c2)c(O)c1Br	nt	nt	0.1	2.4	-2.3
Nc1nc(CSc2n[nH]c(-c3ccccc3)n2)nc(Nc2ccccc2)n1	4.1	5.6	68.2*	0.1	-1.3
O=[N+]([O-])c1cccc(C=NNc2ccc3ccccc3n2)c1O	nt	nt	240.9*	nt	nt
CCCCOc1ccc(CN2CCCCC2)cc1	5.6	3.8	-1.8	-0.2	-0.1
COc1ccc(S(=O)(=O)N2CCOCC2)cc1NC(=O)CSc1nnc(C2CC2)n1C1CC1	7.1	4.5	0.7	nt	nt
C/C(N)=C(/C#N)C(=O)CSc1ccccc1F	nt	nt	0.1	3.4	1.7
